Source: PubChem (National Center for Advancing Translational Sciences (NCATS))
Shown are actives, neighbours in structure and some others; about 9.5% of the full set was active somewhere.
RE007 growth inh: less growth of the S. pombe RE007 Vpr strain. 0.21% of 360,000 active. Potency, µM (doses to about 92.2 µM), for the others: at the top dose activity change, negative = less growth, most hits filed as inhibitors. S. pombe RE007 Vpr strain, BacTiter-Glo ATP luminescence, 24 h. AID 651644; active = well fitted falling curve with a large enough effect; inconclusive = small, poorly fitted or top-dose-only effect; inactive = no such curve, though single readings can be large or run the other way; also: % is scaled to controls: 0 for no effect and ±100 for the full control effect; nearly all actives have a fitted effect of over 50% in size
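Fission yeast RE007 carrying one integrated HIV-1 vpr copy, seeded at OD 0.01 in PMG+AL medium with 23 nL pinned compound. Grown 24 h at 30 degrees; viability read by BacTiter-Glo luminescence after 5 min.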
SARS PLpro yeast: inhibitors of SARS-CoV papain-like protease in yeast. S. cerevisiae expressing SARS-CoV PLpro, growth rescue. Potency, µM (titrated, usually from 32.9 µM), for the others: at the highest dose activity, positive = growth rescue, usual class: activators. 0.19% of 330,000 active; calls by dose curve; also: 0% is about no effect; nearly all actives have a fitted effect of over 55% in size
Pf growth 96h: P. falciparum growth inhibition at 96 hour, primary screen for plastid delayed-death inhibitors | AID 504834 | 6.9% of 320,000 active | P. falciparum luciferase reporter growth, 96 h | Potency, µM (series often up to 28.7 µM), without a hit: at the top dose activity change, negative = inhibition, actives largely listed as inhibitors; also: % is scaled to controls: 0 for no effect and ±100 for the full control effect
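Delayed-death screen, second-generation endpoint: infected erythrocytes, 2% hematocrit, 0.05% parasitemia final; 96 hours at 37 C, 5% CO2; luciferase detection reagent; luminescence decrease equals reduced growth.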
Pf growth 48h: inhibits P. falciparum growth in the first generation, 48 h | P. falciparum luciferase growth in erythrocytes, 48 h | Potency, µM (doses to about 28.7 µM), for inactives: top-dose activity change, negative = inhibition, usual class: inhibitors | 5.9% of 310,000 active; also: % is scaled to controls: 0 for no effect and ±100 for the full control effect
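Parasite viability was followed by luminescence of a genomically integrated firefly luciferase. Cultures held 0.1% parasitemia at 2% hematocrit (final), incubated under 5% CO2 at 37 C.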
NS1 inh: blocks influenza NS1 protein function | Potency, µM (highest dose often 46.1 µM), without a hit: at the top dose activity, positive = more growth | 0.4% of 270,000 active | AID 2326; calls by dose curve; also: actives are rising curves; nearly all actives have a fitted effect of over 50% in size
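In this qHTS, NS1 from influenza A is expressed in budding yeast, where it slows growth. Cells are switched from glucose to 2% galactose medium (pH 6.0, -URA), treated with compound, and growth recovery is read at OD600.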
* marks the source's active call; other numbers are inactive results; ? = inconclusive; . = no result shown; [ ] = dose if it differs, or a comment. Unless noted, calls follow the shape of the dose curve; as a rule, active = well fitted inhibition curve with a large enough effect; inconclusive = small, poorly fitted or top-dose-only effect, or another doubt; inactive = no such curve, though single readings can be large or run the other way. Potency is read from the fitted curve at half-maximal effect.

SMILES | RE007 growth inh | SARS PLpro yeast | Pf growth 96h | Pf growth 48h | NS1 inh
COc1ccc(NC(=O)/C(Cl)=C(/Cl)S(=O)Cc2ccccc2Cl)cn1 (stereo unspecified) | ? | -25% | 7.4µM* | ? | .
CCOC(=O)c1cnc2ccc(C)cc2c1NCCN1CCOCC1 | -7% | 1% | 14% | 12µM* | -4%
COc1cccc(CNC(=O)CCC2CCCN(c3cc(C)nc(N4CCCC4)n3)C2)c1 (stereo unspecified) | -6% | 1% | 12µM* | ? | 10%
COc1cc(C(CCN2CCCC2)c2c(OC)cc(OC)c3ccc(=O)oc23)cc(OC)c1OC (stereo unspecified) | -14% | 10% | 10µM* | ? | -2%
Cc1ccc(NC(=O)CCNS(=O)(=O)c2ccc(Br)s2)cc1 | -11% | 0% | 21% | 2% | -1%
CC(C)(C)SCCNC(=O)/C=C/c1ccc(F)cc1 | 28% | 7% | -5% | ? | -13%
N#C/C(=C\Nc1ccccn1)C(=O)c1ccco1 | . | . | . | . | 3%
CC(C)C1O/C(=N/C(=O)Nc2ccc(Cl)c(Cl)c2)NC1=O (stereo unspecified) | -6% | -39% | ? | 12µM* | -90%
Cc1sc2c(c1C)C(c1cccs1)=NCC(=O)N2CC(=O)NCc1cccs1 | 13% | -6% | . | ? | -20%
O=C(O/N=C1\CCS(=O)(=O)c2sccc21)c1c(F)cccc1F | -4% | 0% | 63% | 37% | 6%
CCCCN(C=O)c1c(CC)nc2ccc(C(=O)NCCCn3ccnc3)cn12 | -29% | . | . | . | .
Fc1ccccc1N1CC(c2ccccc2)C(c2cccs2)=N1 (stereo unspecified) | 7% | -21% | 12µM* | . | 8%
CC(=O)N1CCN(C(=O)c2ccc(NS(=O)(=O)c3ccc4[nH]c(=O)[nH]c4c3)cc2)CC1 | 5% | 0% | 0% | -4% | .
COc1cc(C(=O)Nc2cccc(-n3cnnn3)c2)cc(Cl)c1OC | -13% | -2% | ? | 9.3µM* | 7%
COc1ccc2c(c1)[C@H]1[C@H](CO2)[C@H](c2ccccc2)[C@]2(C)C(=O)Nc3ccc(C)cc3C(=O)N12 | 9% | -15% | . | . | .
NCC1CCC(N)C(O[C@@H]2C(O)[C@H](O[C@H]3OC(CO)C(O)C(N)C3O)[C@@H](N)C[C@H]2N)O1 (stereo partly specified) | . | . | ? | -13% | .
COc1cc2cc(C(c3nnnn3Cc3ccc(F)cc3)N3CCCCCC3)c(=O)[nH]c2cc1OC (stereo unspecified) | -11% | 3% | ? | ? | -13%
Cc1cc(C)c(NS(=O)(=O)c2ccccc2)c(C)n1 | 3% | . | . | . | .
CC1=C(C(=O)OCC2CCCO2)C(c2ccc(Cl)c(Cl)c2)NC(=O)N1 (stereo unspecified) | 0% | 0% | ? | ? | -4%
CCC1=NN(C(=O)c2cccc([N+](=O)[O-])c2)C(O)(c2ccc(C)cc2)C1 (stereo unspecified) | 2% | 5% | -24% | 4.1µM* | -9%
CN1CCCC(CC2Oc3ccccc3Sc3ccccc32)C1 (stereo unspecified) | -6% | -11% | ? | 13µM* | -15%
Fc1ccc(-c2c[nH]c(=S)n2Cc2ccccc2)cc1 | 25% | 18% | ? | 10µM* | .
CCOC(=O)c1sc(NC(=O)CCN2CCN(CC)CC2)c(C(=O)OCC)c1C | -20% | -11% | ? | ? | .
CN(C)CCNC(=O)Cn1ccc2cc(S(=O)(=O)N3CCCCCC3)ccc21 | -1% | ? | -4% | ? | -4%
Cc1ccc(C(c2nnnn2CCc2ccccc2)N2CCC(C)CC2)cc1 (stereo unspecified) | -24% | -47% | 1% | 7.4µM* | -32%
SMILES | RE007 growth inh | SARS PLpro yeast | Pf growth 96h | Pf growth 48h | NS1 inh
Cc1n[nH]c(=O)c2c(NC(=O)CSc3nc4ccccc4c(=O)n3CCCO)oc(C)c12 | -3% | -3% | 31% | 26% | -6%
Fc1ccc(C(c2nnnn2C2CCCC2)N2CCN(Cc3ccncc3)CC2)cc1 (stereo unspecified) | -1% | -2% | 12% | -14% | -11%
O=C(O)CC1c2ccccc2CCN1S(=O)(=O)c1ccc(F)cc1 (stereo unspecified) | 4% | 1% | ? | -15% | 0%
OCCC1CN(Cc2ccccc2O)CCN1CCc1ccccc1 (stereo unspecified) | -11% | -1% | 32% | 9.3µM* | -4%
O=S(=O)(Nc1nc2ccccc2nc1Nc1cccc(S(=O)(=O)N2CCCCC2)c1)c1ccccc1 | 19% | 7% | 2.1µM* | 8.3µM* | -4%
COc1ccccc1CNC(=O)COC(=O)c1ccccc1-c1ccccc1 | 12% | 3% | ? | ? | .
O=C(Nc1ccc(N2CCN(C(=O)c3ccccc3)CC2)cc1)c1cc2ccccc2o1 | 1% | -1% | . | 12µM* | -47%
c1ccc2c(c1)Sc1ccccc1-n1cnnc1-2 | 1% | 2% | 9.3µM* | ? | -1%
O=C(O)c1cccnc1SCc1cccc(Br)c1 | 8% | -3% | -8% | 1.7µM* | -38%
COc1ccc2nc(C)cc(Nc3ccccc3O)c2c1 | -19% | -3% | ? | ? | 1%
O=C1C2C3C=CC(C3)C2C(=O)N1c1ccc2c(c1)OCO2 (stereo unspecified) | 1% | 1% | -14% | 2% | -11%
CC(=O)c1ccc(S(=O)(=O)NCC(=O)N2CCN(C/C=C/c3ccccc3)CC2)cc1 | 21% | 1% | 12µM* | 12µM* | .
Cc1cc(NC(=O)c2cc(-c3ccc(C)c(C)c3)nc3ccccc23)no1 | 27% | 0% | 0.74µM* | 0.83µM* | 12%
CCOc1ccc(-c2n[nH]c(C)c2Oc2ccccc2OC)c(O)c1 | 6% | 9% | . | 4.1µM* | -93%
Cc1nn2c(-c3cccc(NC(=O)c4ccco4)c3)nnc2c2ccccc12 | 7% | -11% | 53% | 9.3µM* | -43%
CCSc1ccc(-c2nn(-c3ccccc3)cc2/C=C(/C#N)C(=O)NC)cc1 | 3% | -2% | -2% | 25% | 2%
CCSC1=N/C(=C\c2ccc(C(=O)O)cc2)C(=O)S1 | ? | 2% | 13µM* | . | -87%
O=[N+]([O-])c1ccc(Nc2nc(NCCO)nc(N3CCCC3)n2)cc1 | 2% | -1% | 53%[5.75 µM] | ? | .
CC(=O)NCc1nc2ccccc2n1Cc1ccccc1F | 1% | -7% | 2.1µM* | 35% | -3%
C[n+]1c2n(c3ccccc31)N=C(c1ccc(-c3ccccc3)cc1)CS2 | -9% | -2% | ? | ? | -64%
COCCNC(=S)N1CCc2cc(OC)c(OC)cc2C1COc1ccc(C(C)C)cc1 (stereo unspecified) | -24% | -2% | 8.3µM* | 12µM* | 4%
CNS(=O)(=O)c1cnccc1N1CCN(c2cccc(C(F)(F)F)c2)CC1 | 13% | -2% | 15µM* | ? | -1%
CCCN(CCC)S(=O)(=O)c1ccc(C(=O)Nc2ccc(S(=O)(=O)Nc3nnc(CC)s3)cc2)cc1 | 3% | 2% | ? | 12µM* | ?
